# About 83,000 compounds went through this panel and 20% of them were active in at least one assay; those are over-represented in the sample as a whole.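 Single-dose data. Exposure time 48 hours. Values below 10 considered active.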 Activity calls are given as the source filed them.
# System: HOP-62 NSCLC
# Test: NCI-60 one-dose screen, 48 h (100 = growth as untreated, 0 = no growth, -100 = all killed)
# Conditions: 10 µM unless noted
row,SMILES,growth
1,O=CN1N=C(c2ccc(Cl)cc2)CC1c1cccc(Nc2ccnc3cc(C(F)(F)F)ccc23)c1 (stereo not given),67.1% (inactive)
2,O=C(CCCCCCCCC(=O)Nc1cccc(C2=NCCN2)c1)Nc1cccc(C2=NCCN2)c1,102% (inactive)
3,CCOC(=O)C1CCN(S(=O)(=O)/N=C2/NC(=O)NC2=C(Cl)Cl)CC1,20.2% (inactive)
4,S=c1ssnc1-c1cc2ccccc2o1,86.7% (inactive)
5,NS(=O)(=O)c1ccc(C2C3=C(CCCC3=O)OC3=C2C(=O)c2ccccc2C3=O)cc1 (stereo not given),-89.8% (active)
6,C=C1C(=O)O[C@H]2[C@H]1CCC(/C=N/c1ncc(Br)cc1N)=C\CC[C@@]1(C)O[C@@H]21,67.3% (inactive)
7,C#Cc1ccccc1NC(=O)c1sc2nc3c(cc2c1N)CCCCC3,99.5% (inactive)
8,NS(=O)(=O)c1ccc(-n2nc(-c3ccccc3)ccc2=O)cc1,102% (inactive)
9,COc1ccc(-c2nnc(N3CCN(C(=O)CN4CCN(c5ccc(OC)cc5)CC4)CC3)nc2-c2ccc(OC)cc2)cc1,1.58% (active)
10,N#Cc1ccc(Oc2ccc3ccc(=O)oc3c2)cc1,102% (inactive)
11,CC1CCCN(CCCCCOc2ccc3oc4ccccc4c(=O)c3c2)C1 (stereo not given),91.3% (inactive)
12,CS(=O)(=O)O[C@@H]1C(=O)N(c2cc3c4ccccc4ccc3c3ccccc23)[C@H]1c1ccc(F)cn1,35.2% (inactive)
13,C=C1C(=O)O[C@H]2[C@H]1CC/C(C=Nc1c(N)cc(F)cc1Br)=C\CC[C@@]1(C)O[C@@H]21,89.2% (inactive)
14,Cc1ccc(SC2c3ccc(C)cc3Oc3nc(N)c(C#N)c(N)c32)cc1 (stereo not given),89.8% (inactive)
15,O=C(Nc1nccs1)c1noc2ccccc12,86.8% (inactive)
16,C=C(C)[C@@H]1CC[C@]2(C(=O)OCCCC[P+](c3ccccc3)(c3ccccc3)c3ccccc3)CC[C@]3(C)[C@H](CC[C@@H]4[C@@]5(C)CC[C@H](OC(=O)C(Cl)Cl)C(C)(C)[C@@H]5CC[C@]43C)[C@@H]12,-0.785% (active)
17,Cc1cc2ccccc2c[n+]1CC(=O)c1ccc(-c2ccccc2)cc1,67.1% (inactive)
18,O=C1Nc2ccc(Cl)cc2/C1=N/c1nc(-c2ccc(F)cc2)cs1,54.1% (inactive)
19,COc1cc(/C=N/Nc2nc(-c3ccc(F)cc3)c(C#N)c(N3CCOCC3)n2)ccc1O,104% (inactive)
20,C=C(C)[C@@H]1CC[C@]2(C(=O)N=C=S)CC[C@]3(C)[C@H](CC[C@@H]4[C@@]5(C)CCC(=O)C(C)(C)[C@@H]5CC[C@]43C)[C@@H]12,30.1% (inactive)
21,CC1(C)[C@@H](O)CC[C@]2(C)[C@H]3CC[C@@H]4[C@H]5[C@H](c6cn(-c7ccccc7)nn6)CC[C@]5(CO)CC[C@@]4(C)[C@]3(C)CC[C@@H]12,93.9% (inactive)
22,COc1cc(/C=C/C(=O)c2ccc(NC(=O)CSc3nnc(-c4cc(OC)c(OC)c(OC)c4)n3-c3ccccc3)cc2)cc(OC)c1OC,-9.19% (active)
23,O=c1c2ccccc2n(CC(O)CN2CCCC2)c2c(Br)cccc12 (stereo not given),100% (inactive)
24,COc1cc(-c2cn(-c3ccc(Cl)c(Cl)c3)c(=O)[nH]2)cc(OC)c1OC,-1.73% (active)
25,COC(=O)c1ccc2c(c1)n(Cc1ccc3ccccc3c1)c[n+]2Cc1ccc2ccccc2c1,63.8% (inactive)
26,O=C1NN(c2ccccc2)C(c2ccc(Cl)cc2)N2CCC[C@H]12 (stereo not given in full),98.8% (inactive)
27,Nc1ccccc1NS(=O)(=O)c1ccc(Cl)cc1,106% (inactive)
28,CCCCCCN1C(=O)CN=C1Nc1ccc2cc3ccc(NC4=NCC(=O)N4CCCCCC)cc3nc2c1,82.4% (inactive)
29,Nc1n[nH]c2cccc(C#Cc3cccc(NC(=O)c4cc(N5CCOCC5)cc(C(F)(F)F)c4)c3)c12,48.2% (inactive)
30,Cc1cnc(SCc2ccc(Cl)cc2Cl)nc1Nc1ccc(Cl)c(Cl)c1,93.4% (inactive)

# — PubChem BioAssay (NCI)
